# BoNT-F LC inh: BoNT F light chain protease inhibition. AID 588497. inhibition, % at 10 µM. Multiplex microsphere protease cleavage assay, flow cytometry. 360,000 compounds, 0.22% hits; in the data active means inhibition above about 35%, passing the limit was not always enough; inconclusive means no clear call, values can overlap the other calls; further: plate controls were buffer without enzyme for full effect and enzyme alone for no effect
# BoNT-A LC inh2: inhibitors of Botulinum neurotoxin A light chain protease; 360,000 compounds, 0.17% hits; multiplex microsphere protease substrate cleavage, flow cytometry; inhibition, % at 10 µM; AID 588499; further: plate controls were buffer without enzyme for full effect and enzyme alone for no effect
# Autofluor counter: compound fluorescence in toxin protease inhibitor counterscreen. compound autofluorescence counterscreen, microsphere flow cytometry; stronger effect = higher value. fluorescence intensity (no concentration beside the values). 360,000 compounds, 3.1% hits; in the data active means fluorescence intensity above about 16000; inconclusive means no clear call, values can overlap the other calls
# Vc quorum ag: quorum light induction in luxS cqsA deficient V. cholerae. V. cholerae BH1578 lux reporter, luminescence, 6 h. activation, % at 18.7 µM. 350,000 compounds, 0.16% hits. AID 588436; in the data active means activation mostly above about 9.7%, no sharp cut-off; inconclusive means no clear call, values can overlap the other calls; inactive means mostly below about 3.7%
# MazF activator: activators of E. coli MazEF toxin-antitoxin RNase; FAM/BHQ RNA-DNA oligo cleavage fluorescence, 5 h; P0AE70; 350,000 compounds, 0.32% hits; activation, % at 20 µM; AID 504720; in the data active means activation above about 50%
# Target sequence (P0AE70 whole entry, looked up): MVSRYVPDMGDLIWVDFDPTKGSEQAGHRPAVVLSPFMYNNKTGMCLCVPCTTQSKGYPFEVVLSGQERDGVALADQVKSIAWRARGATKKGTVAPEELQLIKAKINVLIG
# Anthrax LF prot: inhibitors of Bacillus anthracis lethal factor protease; P15917; multiplex microsphere protease cleavage assay, LF; inhibition, % at 10 µM; 360,000 compounds, 0.12% hits; AID 588501; further: plate controls were buffer without enzyme for full effect and enzyme alone for no effect
# * hit, by the source's call; i = inactive; ? = inconclusive; . = no result shown; + = active, no number. Rows were chosen to be rich in hits. Some 3.9% of all compounds tested hit in one or more screens of this group. Unless noted, no stated cut-off is given here; in the data, active means inhibition above about 30%; inconclusive means no clear call, values can overlap the other calls; inactive means below that.
SMILES,BoNT-F LC inh,BoNT-A LC inh2,Autofluor counter,Vc quorum ag,MazF activator,Anthrax LF prot
CCN1C(=O)c2c(C)nc3ccccc3c2C1=O,0,-1,20844*,-1,6,-3
COc1ccc(CCNc2ccncn2)cc1,2,0,5963,i,-3,-10
COc1ccc(C2C(C(=O)Nc3cccnc3)=C(C)Nc3nc(-c4cccs4)nn32)cc1 (stereo not given),-2,0,21944*,0,2,-2
CC1CCCN(S(=O)(=O)Cc2ccc(Cl)cc2)C1 (stereo not given),34,28,12216,0,2,-25
COC(=O)CC/C(O)=C1\C(=O)CC(C)(C)CC1=Nc1ccccc1OC,-6,1,2798,.,-10,-2
COC(=O)N1CCCCC1c1cc(C(=O)NCc2cccnc2)no1 (stereo not given),1,-1,3498,0,.,1
COc1cc(C=C(C(C)=O)C(C)=O)ccc1O,18,1,3454,0,9,0
Cc1ccc(-n2c(=O)cc(NCc3cccnc3)[nH]c2=O)cc1,2,2,21543*,0,2,0
CC(=O)N1CCN(Cc2nc3cc(NC(=O)C4CCCCC4)ccc3n2C)CC1,-1,?,20181*,4,0,2
COc1ccc(CN2C(=O)C(O)(CC(=O)c3ccc4c(c3)OCO4)c3ccccc32)cc1OC (stereo not given),4,5,22009*,i,5,-4
C=CCn1c(SCC(=O)Nc2cc(NC(C)=O)ccc2OC)nnc1-c1ccccn1,1,?,19382*,i,1,0
COc1ccc(Cc2nnc(NC(=O)c3ccc(OC(C)=O)cc3)s2)cc1OC,35*,4,3108,0,-15,2
Cc1cccc2c1OCC/C2=N\NC(=O)COc1ccccc1,-1,-2,20669*,i,1,0
CCOc1ccccc1NC(=O)N1CCC(c2nc3ccccc3[nH]2)CC1,5,?,21924*,-3,7,2
O=C(O)CSc1nnc(C2CC2)n1-c1ccccc1,11,1,3816,0,7,1
NC(=O)c1ccccc1NC(=O)CN1CCN(Cc2ccc(Cl)cc2Cl)CC1,-3,1,5748,i,-5,-3
COc1cc(/C=N/NC(=O)c2cccnc2)ccc1OS(=O)(=O)c1ccc(C)cc1,-1,0,2510,i,9,-1
Cc1ccccc1CSc1nnc(NC(=O)C2COc3ccccc3O2)s1 (stereo not given),4,5,20631*,5,-3,-16
O=S(=O)(Nc1nc2ccccc2nc1Nc1ccc(N2CCOCC2)cc1)c1cc(Cl)ccc1Cl,-6,0,2649,i,10,0
CCOc1ccc(NS(=O)(=O)c2ccc(C(=O)NCC(c3ccco3)N3CCCC3)cc2)cc1 (stereo not given),0,0,4954,0,52*,6
CC1CN(S(=O)(=O)c2cccc(-c3csc(-c4ccccc4)n3)c2)CC(C)O1 (stereo not given),0,0,3333,i,70*,-4
O=C1C=Cc2cccc3ccc(O)c1c23,12,61*,3437,i,-8,38*
CCOc1ccccc1N1CCN(C(=O)c2cc(-c3cc(OC)ccc3OC)nc3ccccc23)CC1,-16,-8,5886,i,-2,2
O=C(CN1C(=O)C2C3CCC(C3)C2C1=O)N1CCN(Cc2ccccc2)CC1 (stereo not given),2,1,3417,i,8,6
CCN(CC)CCCn1c(SCC(=O)NCC2CCCO2)nc2ccccc2c1=O (stereo not given),8,-3,?,5,1,6
SMILES,BoNT-F LC inh,BoNT-A LC inh2,Autofluor counter,Vc quorum ag,MazF activator,Anthrax LF prot
CCCCCCCCCCCC1N=C(N)NC(CCCO)=C1C(=O)OC (stereo not given),-41,0,2905,i,-19,0
C=CCn1c(SCC(=O)c2ccc(NS(=O)(=O)c3ccccc3)cc2)nnc1-c1cccs1,0,?,20128*,i,-9,0
Cc1ccc(N(Cc2cc(=O)[nH]c3ccccc23)C(=O)c2ccco2)cc1,2,-1,23679*,i,0,-3
Cc1cc(N2CCCC2)c(F)cc1/C=C\[N+](=O)[O-],22,62*,9071,2,27,35*
COc1ccc(-c2nc(N)nc(C(F)(F)F)c2-c2csc(C)n2)c(O)c1,-3,0,3894,0,7,-6
CCN1C(c2ccccc2)=C(c2ccccc2)S/C1=C\C=C1/SC(=S)N(C)C1=O,-13,98*,5010,i,-17,44*
CN(CCc1ccccn1)Cc1ccc(Cl)c(Cl)c1,?,-4,4055,0,3,7
CCOC(=O)c1c[nH]c2c3c(ccc2c1=O)CCCC3,-8,-5,21559*,-14,5,2
N#Cc1cccc(C(c2nnnn2C2CCCC2)N2CCC(Cc3ccccc3)CC2)c1 (stereo not given),-2,-1,5535,3,-10,-2
Cc1nc(=O)c(-c2ccccc2)c(C)n1CCCO,-4,0,3452,0,5,-4
C=C(C)CN(CC)c1nc(N)c(C#N)c(CC#N)c1C#N,0,?,20294*,i,9,-1
CC1(C)CC(=O)C(N=Nc2cc3c(cc2[N+](=O)[O-])OCCO3)=C(O)C1,-2,0,3229,0,93*,-7
CC(C)NC(=O)C1Cc2c(-c3ccccc3Oc3ccccc3)ccnc2O1 (stereo not given),-2,0,2810,-1,.,-1
O=C(NCC1CCCO1)c1nn2c(C(F)(F)F)cc(-c3cc(Br)cs3)nc2c1Br (stereo not given),4,3,5866,i,71*,1
COc1ccc(-c2cc(-c3n[nH]c(=S)n3-c3cccc4ccccc34)[nH]n2)cc1,1,0,4626,0,1,-5
COc1cccc(N(CC(=O)N2CCCC2)S(C)(=O)=O)c1,?,-5,3824,0,7,-13
Nc1[nH]c(C(=O)c2ccccc2)c(-c2ccccc2C(F)(F)F)c1C(=O)NCc1ccc(F)cc1,3,0,6071,.,.,7
C=CCNc1nnc(SC2CC(=O)N(c3ccc(OC)cc3)C2=O)s1 (stereo not given),-4,-3,17184*,i,-1,-6
CCOC(=O)c1[nH]c2cc3c(cc2c1CCCN1C(=O)c2ccccc2C1=O)OCCO3,2,?,19746*,i,-10,2
Cc1ccc(C)c(NC(=S)NNC(=O)c2csc3c2CCCC3)c1,1,0,16276*,0,-1,0
CC(O)[C@H]1CNCCN1CC1(c2ccccc2)CC1 (stereo not given in full),-3,0,4291,-1,3,-4
CC(=O)c1ccc(OCC(=O)OCC(=O)N(CC(C)C)c2c(N)n(Cc3ccccc3)c(=O)[nH]c2=O)cc1,4,1,?,-5,2,-1
Cc1ccc(-c2cc(C(=O)Nc3c(C)n(C)n(-c4ccccc4)c3=O)[nH]n2)c(O)c1C,-8,0,4690,0,-12,13

# Compound activity as filed in PubChem.
